Source: PubChem BioAssay (Tox21)
Where “and” joins values, the source holds several entries; their conditions need not be identical. Equal entries are not always repeated. Inconclusive results are not listed. Entries that show only a call come without a potency. Some structures have more than one record in an assay (separate samples or runs), and their calls can disagree. Calls of active or inactive are those of the source. Unless noted, the call rests on the fitted dose curve.

Assays:
[1] = Nuclear factor erythroid 2-related factor 2/antioxidant responsive element (Nrf2/ARE) small molecule agonists: qHTS cell viability counter screen in human keratinocytes (AID 1919968; active means well fitted curve in the direction sought with a large enough effect in the repeat runs; an effect the other way counts as inactive or inconclusive; further: nearly all actives have a fitted effect of over 55% in size; further: potency means the concentration at half of the fitted maximal effect)
Method in brief: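 HaCaT ARE reporter line, 1,500 cells/well; 5 h settle, 37 C/5% CO2; cpd in DMSO pinned; 23 h exposure; CellTiter-Fluor, 1 h; fluorescence.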

[2] = Nuclear factor erythroid 2-related factor 2/antioxidant responsive element (Nrf2/ARE) small molecule agonists: luciferase reporter gene qHTS assay in human keratinocytes (AID 1919969); further: nearly all actives have a fitted effect of over 35% in size; further: potency means the concentration at half of the fitted maximal effect
[3] = molecular target: Gonadotropin-releasing hormone receptor (Homo sapiens) (UniProt P30968); assay: Human gonadotropin-releasing hormone receptor (GnRHR) small molecule agonists, calcium flux assay in GnRHR-HEK293 cells (AID 1920063); further: nearly all actives have a fitted effect of over 35% in size
Sequence of Gonadotropin-releasing hormone receptor (Homo sapiens) (P30968 whole entry, looked up): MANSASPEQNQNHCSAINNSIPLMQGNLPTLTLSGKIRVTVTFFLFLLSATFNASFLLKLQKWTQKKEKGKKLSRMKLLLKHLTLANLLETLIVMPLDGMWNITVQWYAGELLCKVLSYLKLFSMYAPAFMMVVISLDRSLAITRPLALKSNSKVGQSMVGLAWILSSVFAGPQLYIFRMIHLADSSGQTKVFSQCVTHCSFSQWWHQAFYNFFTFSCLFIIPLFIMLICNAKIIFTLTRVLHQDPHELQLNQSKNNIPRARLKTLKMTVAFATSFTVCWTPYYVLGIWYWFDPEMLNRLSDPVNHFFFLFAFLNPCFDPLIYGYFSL
Method in brief: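 GnRHR-HEK293, 1500 cells/well, 18 h 37 C/5% CO2; Ca dye 1 h 37 C; cpd pinned (DMSO), agonist mode; kinetic FL 480/540, 3 min, 1 s reads; 15 conc, n=3.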

[4] = molecular target: KiSS-1 receptor (Homo sapiens) (UniProt Q969F8); assay: Human kisspeptin (KISS1R) small molecule agonists, calcium flux assay in KISS1R-HEK293 cells (AID 1920064; active means well fitted curve in the direction sought with a large enough effect in the repeat runs; an effect the other way counts as inactive or inconclusive)
Sequence of KiSS-1 receptor (Homo sapiens) (Q969F8 whole entry, looked up): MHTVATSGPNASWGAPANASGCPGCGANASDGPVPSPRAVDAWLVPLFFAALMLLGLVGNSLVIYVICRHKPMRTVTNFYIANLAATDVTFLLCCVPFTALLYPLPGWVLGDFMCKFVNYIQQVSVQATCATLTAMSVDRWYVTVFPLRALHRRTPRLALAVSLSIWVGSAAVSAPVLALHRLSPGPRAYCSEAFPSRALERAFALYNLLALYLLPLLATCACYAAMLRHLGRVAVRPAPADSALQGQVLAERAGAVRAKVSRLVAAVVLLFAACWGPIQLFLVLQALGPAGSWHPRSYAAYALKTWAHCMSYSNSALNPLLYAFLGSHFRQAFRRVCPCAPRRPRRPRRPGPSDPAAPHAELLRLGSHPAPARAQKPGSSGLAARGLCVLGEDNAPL
Method in brief: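 Stable human KISS1R HEK293 line; 18 h plating, 37 C/5% CO2; calcium dye 1 h 37 C; compound pin transfer; kinetic fluorescence Ex/Em 480/540, 3 min.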

[5] = G protein-coupled receptor (GPCR) small molecule agonists, calcium flux assay: HEK293 wild type cell line counter screen (AID 1920065)
Method in brief: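 Kinetic fluorescence at Ex/Em 480/540, recorded every second over 3 min, served as the read-out after compound addition. Each compound was tested at 15 concentrations in triplicate on cells pre-loaded with calcium dye for 1 h.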

[6] = p53 small molecule agonists, cell-based qHTS assay with rat liver microsomes (AID 1963578)
Method in brief: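 With rat liver microsomes and NADPH present (0.5 mg/mL final each), p53RE-bla cells are treated with compound for 16 h at 37 C. LiveBLAzer detection mixture is then applied for 2 h at room temperature in the dark.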

[7] = p53 small molecule agonists, cell-based qHTS assay with human liver microsomes: qHTS cell viability counter screen (AID 1963579); further: nearly all actives have a fitted effect of over 45% in size; further: potency means the concentration at half of the fitted maximal effect
Method in brief: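 In this multiplexed counter screen, the reporter plates were subsequently treated with CellTiter-Glo so that cell viability, reflected by luminescence, could be recorded for p53RE-bla cells dosed 16 h with compounds under microsomal activation (HLM and NADPH).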

[8] = p53 small molecule agonists, cell-based qHTS assay with rat liver microsomes: qHTS cell viability counter screen (AID 1963580); further: nearly all actives have a fitted effect of over 45% in size; further: potency means the concentration at half of the fitted maximal effect
Method in brief: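 p53RE-bla HCT-116 cells were exposed 16 h at 37 C to compounds with rat liver microsomes (0.5 mg/mL) and NADPH (0.5 mg/mL). Viability was measured in the same wells as ATP content by CellTiter-Glo luminescence.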

[9] = p53 small molecule agonists, cell-based qHTS assay: qHTS cell viability counter screen (AID 1963581); further: nearly all actives have a fitted effect of over 45% in size; further: potency means the concentration at half of the fitted maximal effect
Method in brief: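 HCT-116 p53RE-bla cells, 4,000/well, plated 5 h before compound pin transfer; 16 h at 37 C; bla substrate 2 h RT; then CellTiter-Glo, 30 min RT, luminescence.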

[10] = p53 small molecule agonists, cell-based qHTS assay (AID 1963582; active means well fitted activation curve with a large enough effect in the signal ratio in the repeat runs, not every such curve was filed as active; the % refers to the signal ratio; further: potency means the concentration at half of the fitted maximal effect)
Method in brief: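 Reporter line: p53RE-bla. Pre-incubation 5 h, 37 C, 5% CO2; compound (DMSO, pin tool) 16 h, 37 C; B/G FRET substrate 2 h RT; fluorescence intensity read.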

[11] = molecular target: 5-hydroxytryptamine receptor 2A (Homo sapiens) (UniProt P28223); assay: 5-hydroxytryptamine receptor 2A (HTR2A) small molecule antagonists, cell-based qHTS assay (AID 1963586); further: nearly all actives have a fitted effect of over 45% in size
Sequence of 5-hydroxytryptamine receptor 2A (Homo sapiens) (P28223 whole entry, looked up): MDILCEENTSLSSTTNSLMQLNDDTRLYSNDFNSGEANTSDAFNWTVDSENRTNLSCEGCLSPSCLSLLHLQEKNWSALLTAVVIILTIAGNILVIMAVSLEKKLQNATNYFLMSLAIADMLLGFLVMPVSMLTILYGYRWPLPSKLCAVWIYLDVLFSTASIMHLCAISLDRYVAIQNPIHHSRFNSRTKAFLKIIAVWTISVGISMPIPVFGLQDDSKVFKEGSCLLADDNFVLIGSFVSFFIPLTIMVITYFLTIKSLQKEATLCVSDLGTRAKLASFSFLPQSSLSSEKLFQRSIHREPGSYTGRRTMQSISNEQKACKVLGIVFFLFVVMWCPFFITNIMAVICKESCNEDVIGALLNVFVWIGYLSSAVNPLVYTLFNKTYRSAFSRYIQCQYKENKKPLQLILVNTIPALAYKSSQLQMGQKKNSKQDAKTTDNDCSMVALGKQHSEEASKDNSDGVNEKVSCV
Method in brief: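 Antagonist-mode intracellular calcium assay: DOI (4 nM) added after 5 min compound pre-incubation at room temperature to dye-loaded HTR2A-CHO cells. Fluorescence followed for 3 min, sampled every second.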

[12] = molecular target: 5-hydroxytryptamine receptor 2A (Homo sapiens) (UniProt P28223); assay: 5-hydroxytryptamine receptor 2A (HTR2A) small molecule agonists, cell-based qHTS assay (AID 1963587); further: nearly all actives have a fitted effect of over 30% in size
Method in brief: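 CHO cells stably expressing human HTR2A, plated 18 h, loaded with calcium dye 1 h at 37 C. Agonist mode: compounds added and intracellular calcium fluorescence recorded kinetically for 2 min at 1 sec intervals.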

[13] = molecular target: Muscarinic acetylcholine receptor M1 (Homo sapiens) (UniProt P11229); assay: Cholinergic receptor muscarinic 1 (CHRM1) small molecule antagonists, cell-based qHTS assay (AID 1963588); further: nearly all actives have a fitted effect of over 40% in size
Sequence of Muscarinic acetylcholine receptor M1 (Homo sapiens) (P11229 whole entry, looked up): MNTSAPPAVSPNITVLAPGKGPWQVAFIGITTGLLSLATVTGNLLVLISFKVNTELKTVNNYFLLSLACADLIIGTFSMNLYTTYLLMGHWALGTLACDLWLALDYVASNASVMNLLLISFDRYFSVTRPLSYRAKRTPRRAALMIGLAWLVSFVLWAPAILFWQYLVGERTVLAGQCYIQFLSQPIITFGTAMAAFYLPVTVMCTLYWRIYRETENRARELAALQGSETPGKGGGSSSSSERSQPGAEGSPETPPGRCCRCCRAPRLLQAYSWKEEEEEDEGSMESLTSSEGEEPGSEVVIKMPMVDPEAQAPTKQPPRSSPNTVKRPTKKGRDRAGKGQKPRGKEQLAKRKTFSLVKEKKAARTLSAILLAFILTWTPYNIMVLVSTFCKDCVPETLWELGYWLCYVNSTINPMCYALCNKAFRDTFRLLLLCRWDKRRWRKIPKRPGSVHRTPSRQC
Method in brief: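 CHRM1-CHO calcium-flux assay, antagonist mode. Cells were seeded 18 h, dye-loaded 1 h at 37 C and given compound for 5 min at RT, then acetylcholine was added at 50nM. FDSS fluorescence was read 3 min; 15 concentrations, three runs.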

[14] = molecular target: Muscarinic acetylcholine receptor M1 (Homo sapiens) (UniProt P11229); assay: Cholinergic receptor muscarinic 1 (CHRM1) small molecule agonists, cell-based qHTS assay (AID 1963589); further: nearly all actives have a fitted effect of over 35% in size
Method in brief: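 Human M1 in stable CHO line; 18 h plating, 1 h dye load 37 C; cpd added (agonist mode); Ca2+ fluorescence kinetic read, 1 s intervals; 15 conc, 3 runs.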

[15] = cAMP Responsive Elements (CRE) small molecule agonists, cell-based qHTS assay (AID 1963590)
Method in brief: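 HEK 293T CRE-bla, 2,000 cells/well, 18 h preincubation 37 C/5% CO2; cpds (DMSO) pinned, 3 h; LiveBLAzer B/G FRET substrate, 2 h RT.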

[16] = cAMP Responsive Elements (CRE) small molecule antagonists, cell-based qHTS assay (AID 1963591; active means well fitted inhibition curve with a large enough effect in the signal ratio in the repeat runs, not every such curve was filed as active; the % refers to the signal ratio)
Method in brief: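 Beta-lactamase reporter read by FRET substrate (LiveBLAzer B/G) after 2 h at room temperature. CRE-bla HEK293T cells had received compound plus 0.25 uM (final) NKH477 for 3 h at 37 °C.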

[17] = molecular target: Beta-2 adrenergic receptor (Homo sapiens) (UniProt P07550); assay: Adrenergic beta2 receptor (ADRB2) small molecule antagonists, cell-based qHTS assay (AID 1963592); further: series mostly up to about 92 µM; nearly all actives have a fitted effect of over 50% in size
Sequence of Beta-2 adrenergic receptor (Homo sapiens) (P07550 whole entry, looked up): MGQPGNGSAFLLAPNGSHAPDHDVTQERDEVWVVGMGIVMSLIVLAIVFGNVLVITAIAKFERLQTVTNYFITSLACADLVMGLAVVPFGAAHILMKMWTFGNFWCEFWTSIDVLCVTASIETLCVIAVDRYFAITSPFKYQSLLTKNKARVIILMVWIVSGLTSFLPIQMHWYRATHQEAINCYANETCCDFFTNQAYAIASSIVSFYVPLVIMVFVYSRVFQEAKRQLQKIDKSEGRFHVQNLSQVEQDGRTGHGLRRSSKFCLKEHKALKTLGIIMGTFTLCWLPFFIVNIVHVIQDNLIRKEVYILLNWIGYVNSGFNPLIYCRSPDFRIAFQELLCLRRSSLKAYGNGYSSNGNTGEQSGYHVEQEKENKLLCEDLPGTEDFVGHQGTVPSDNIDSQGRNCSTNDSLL
Method in brief: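 Cells (CHO, stable ADRB2 overexpression) incubated 18-20hr at 37C; compounds added from DMSO; agonist mix (1nM isoproterenol, 100uM IBMX, 25uM Ro-20-1724) added; 0.5hr RT; d2-cAMP and anti-cAMP-cryptate added; 1hr RT; 665/615 nm read.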

[18] = molecular target: D(2) dopamine receptor (Homo sapiens) (UniProt P14416); assay: Dopamine D2 receptor (DRD2) small molecule agonists, cell-based qHTS assay (AID 1963594); further: nearly all actives have a fitted effect of over 35% in size
Sequence of D(2) dopamine receptor (Homo sapiens) (P14416 whole entry, looked up): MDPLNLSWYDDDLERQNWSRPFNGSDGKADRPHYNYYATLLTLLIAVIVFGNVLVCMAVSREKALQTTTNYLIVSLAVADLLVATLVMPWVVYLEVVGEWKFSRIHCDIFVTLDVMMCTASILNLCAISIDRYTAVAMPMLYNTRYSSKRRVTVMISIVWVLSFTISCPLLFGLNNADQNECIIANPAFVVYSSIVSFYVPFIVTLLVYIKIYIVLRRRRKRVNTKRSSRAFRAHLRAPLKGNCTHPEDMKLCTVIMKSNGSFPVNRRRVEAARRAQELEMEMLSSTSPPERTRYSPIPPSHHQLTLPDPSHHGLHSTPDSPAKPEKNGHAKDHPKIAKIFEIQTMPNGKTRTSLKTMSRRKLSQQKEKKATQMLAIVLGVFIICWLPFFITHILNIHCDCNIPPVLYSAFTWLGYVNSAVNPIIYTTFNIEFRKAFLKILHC
Method in brief: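 HEK293 cells stably expressing human DRD2, pre-treated with PDE inhibitor Ro20-1724 (0.1 mM final) and compound 10 min at room temperature, then stimulated with NKH477 (200nM […]) for 30 min. cAMP read by HTRF (665/620 nm).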

[19] = molecular target: D(2) dopamine receptor (Homo sapiens) (UniProt P14416); assay: Dopamine D2 receptor (DRD2) small molecule antagonists, cell-based qHTS assay (AID 1963595; active means well fitted inhibition curve with a large enough effect in the signal ratio in the repeat runs, with a control signal flat; the % refers to the signal ratio)
Method in brief: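 HTRF cAMP read-out at 665 and 620 nm emission (340 nm excitation). Antagonist mode: compounds were tested against 12 nM quinpirole in DRD2-HEK293 cells, with 200 nM NKH477 raising cAMP and 0.1 mM Ro20-1724 blocking its breakdown.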

[20] = molecular target: Beta-2 adrenergic receptor (Homo sapiens) (UniProt P07550); assay: Adrenergic beta2 receptor (ADRB2) small molecule agonists, cell-based qHTS assay (AID 1963593);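 further: CHO cells stably overexpressing human ADRB2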
Method in brief: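 CHO cells stably over-expressing ADRB2 were plated overnight at 37C, then dosed with compounds plus a stimulation mix containing 100uM IBMX and 25uM Ro-20-1724 for 0.5hr at room temperature. cAMP was measured by HTRF competition, 1hr.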

Structure (SMILES)	Potency [1]	Potency [2]	Potency [3]	Potency [4]	Potency [5]	Potency [6]	Potency [7]	Potency [8]	Potency [9]	Potency [10]	Potency [11]	Potency [12]	Potency [13]	Potency [14]	Potency [15]	Potency [16]	Potency [17]	Potency [18]	Potency [19]	Potency [20]
c1ccc2c(c1)Cc1ccccc1-2	inactive	inactive	inactive	inactive	inactive	inactive	inactive	inactive	inactive	inactive	inactive	inactive	inactive	inactive	inactive	inactive	inactive	inactive	inactive	
CCCc1c(OCCCCc2nn[nH]n2)ccc(C(C)=O)c1O	inactive	inactive	inactive	inactive	inactive		inactive	inactive	inactive		inactive	inactive	inactive	inactive			inactive		inactive	
CCCCOCCOCCO	inactive	inactive	inactive	inactive	inactive		inactive		inactive	inactive	inactive	inactive	inactive	inactive	inactive	inactive	inactive	inactive	inactive	inactive
Nc1cc(Cl)c(N)c(Cl)c1	inactive	68 µM (active) and inactive	inactive	inactive	inactive	inactive	inactive	inactive	inactive	inactive	inactive	inactive	inactive	inactive	inactive	inactive		inactive	inactive	
CC1=C(/C=C/C(C)=C/C=C/C(C)=C/C(=O)Nc2ccc(O)cc2)C(C)(C)CCC1	49.8 µM (active) and 13.3 µM (active)	2.22 µM (active) and 2.11 µM (active)	inactive	inactive	inactive		41.8 µM (active) and inactive	inactive			inactive	inactive	inactive	inactive	inactive		inactive	inactive	inactive	inactive
CC(=O)[C@@]1(O)CC[C@H]2[C@@H]3C[C@H](C)C4=CC(=O)C=C[C@]4(C)[C@@]3(F)[C@@H](O)C[C@@]21C	inactive	inactive	inactive	inactive	inactive	inactive	inactive		inactive	inactive					inactive	inactive		inactive	inactive	inactive
CC(=O)NS(=O)(=O)c1ccc(N)cc1	inactive	inactive	inactive	inactive	inactive	inactive	inactive	inactive	inactive	inactive	inactive	inactive	inactive	inactive	inactive	inactive	inactive	inactive	inactive	
OC1CCCCC1	inactive	inactive	inactive	inactive	inactive	inactive	inactive	inactive	inactive	inactive	inactive	inactive	inactive	inactive	inactive	inactive	inactive	inactive	inactive	inactive
CCCCC(CC)C(=O)O (stereo unspecified)	inactive	inactive	inactive	inactive	inactive		inactive	inactive	inactive		inactive	inactive	inactive	inactive	inactive	inactive	inactive	inactive	inactive	inactive
N#Cc1ccccc1	inactive	inactive	inactive	inactive	inactive	inactive		inactive	inactive	inactive	inactive	inactive	inactive	inactive	inactive	inactive	inactive	inactive	inactive	
Cc1ccc(N)c([N+](=O)[O-])c1	inactive	inactive	inactive	inactive	inactive		inactive	inactive	inactive		inactive	inactive	inactive	inactive	inactive	inactive	inactive	inactive	inactive	inactive
CC(=O)CCC(=O)O	inactive	inactive	inactive	inactive	inactive		inactive	inactive	inactive		inactive	inactive	inactive	inactive		inactive		inactive	inactive	inactive
O=C(O)c1ccccc1	inactive	inactive	inactive	inactive	inactive		inactive	inactive	inactive	inactive					inactive		inactive	inactive	inactive	inactive
CCCCCCCCCC(=O)OC	inactive	inactive	inactive	inactive	inactive		inactive	inactive	inactive		inactive	inactive	inactive	inactive	inactive	inactive	inactive	inactive	inactive	inactive
O=c1[nH]cc(F)c(=O)[nH]1	5.65 µM (active) and inactive	inactive	inactive	inactive	inactive		inactive	47.5 µM (active) and inactive	inactive	2.63 µM (active) and 7.93 µM (active)					inactive	inactive	inactive	inactive	inactive	
COCCOCCOC	inactive	inactive	inactive	inactive	inactive		inactive	inactive	145 nM (active) and inactive	inactive	inactive	inactive	inactive	inactive	inactive	inactive	inactive	inactive	inactive	inactive
C1CCCNCC1	inactive	inactive	inactive	inactive	inactive		inactive	inactive	inactive		inactive	inactive	inactive	inactive	inactive	inactive	inactive	inactive	inactive	inactive
